Test results taken from ChEMBL document CHEMBL4513216, “Probing the Open Global Health Chemical Diversity Library for Multistage-Active Starting Points for Next-Generation Antimalarials” (ACS Infect Dis, 2020).
The campaign covered roughly 69,000 compounds. About 8,600 (12%) showed an effect of 50% or more. Only a selection was taken, and strong results are over-represented in it overall.

Test system: Plasmodium berghei
Assay: Screen against P. berghei liver stage (PbLuc), transformed with Luciferase, at 10uM
Assay type: functional, HepG2
Conditions: tested at 10 uM

Structure (SMILES) | INHIBITION [%]
Cn1cc(CCC(=O)N2CCCC(n3cncn3)C2)cn1 (stereo not drawn) | 19.4
CCc1noc(CS(=O)(=O)C(C)c2nc(C3CC3)no2)n1 (stereo not drawn) | 51.5
O=C(CCO)N1CCC2(CCc3ccc(-c4ccoc4)cc32)CC1 | 0.923
Cc1cc(C(F)(F)F)nc(CNC(=O)C2CCCCCN2C)n1 (stereo not drawn) | 54.5
CC(C)CN1CC[C@H]2OCC[C@@H](C(=O)N3CCCO3)[C@@H]2C1 | 47.9
CN(C)C(=O)CO[C@@H]1CC[C@H]2[C@H]1OCCN2c1ncc(F)cn1 | 64.3
Cc1c[nH]nc1C1CCN(C(=O)C2CCC2)CC1 | -14.2
Cc1cc(N2CCC(N(C)C(=O)c3ccccc3)CC2)nc(C)n1 | 2.3
Cc1oc(-c2ccsc2)nc1CN1CC[C@@H]2CCCC[C@H]2C1 | 28.4
c1ccc(CC2CCN(Cc3ccnc(-c4cccnc4)n3)CC2)cc1 | 50
CS(=O)(=O)N1CCN(C(=O)C2CSCCC(=O)N2)CC1 (stereo not drawn) | 60
Cc1nc(CCN)cc(N2CCC(O)(c3ccccc3)C2)n1 (stereo not drawn) | 7.1
COC(=O)c1ccc(OC)c(Cn2cc(N)cn2)c1 | 18.9
O=C(NC1CCS(=O)(=O)C1)N1CCN(c2cnccn2)CC1 (stereo not drawn) | 33
Cc1ccc(C(NC(=O)CCCN2CCCCC2)C(=O)O)cc1 (stereo not drawn) | -18.9
Cc1n[nH]c2ncc(CNC3CCN(Cc4ccccn4)CC3)cc12 | -20.6
CCC1=NC2(CCC(C(=O)Nc3ccc(C)nc3)CC2)C(=O)N1C (stereo not drawn) | 64.3
CC(C)c1noc(CCCC(=O)NCCOc2ccccc2)n1 | 46.4
CC(C)c1noc(CNC2CCCN(Cc3noc(C4CC4)n3)C2)n1 (stereo not drawn) | -42.1
CN1CC(c2ccccc2)CC12CCN(C(=O)c1ccncc1)CC2 (stereo not drawn) | 7.6
O=C1CCCC2=Nc3nonc3NC(c3ccccc3Cl)C12 (stereo not drawn) | 12.3
CS(=O)(=O)NCCC1CCCCN1C(=O)NCCc1ccccc1 (stereo not drawn) | 28.3

Structure (SMILES) | INHIBITION [%]
CS(=O)(=O)NCC1CCCN(C(=O)c2ccc(F)c(F)c2)C1 (stereo not drawn) | 53
COc1cc(C)ccc1OCCC(=O)N1CCCC(n2cncn2)C1 (stereo not drawn) | -16
Fc1ccc(CN2CCc3ncnc(C4CC4)c3CC2)cc1 | 39.5
Nc1nc(Nc2ccccc2)cc(N2CCNCC2)n1 | 12.5
Cc1ccccc1CN1CC[C@H](c2nnc(-c3cncn3C)o2)C1 | 5.96
O=C(NC1(c2nc(C3CC3)no2)CCCCC1)c1ccncc1 | -3.19
Cc1cnn(CCCNC(=O)NCCS(=O)(=O)Nc2ccccc2)c1 | -4.4
Cc1cnn(CC2CN(CC(=O)N(C)c3nccs3)CCO2)c1 (stereo not drawn) | 11.8
CC1=Nc2c(c(=O)[nH]n2C(C)C)C(c2ccc3nccnc3c2)S1 (stereo not drawn) | 58.5
CC(C)c1cc(=O)[nH]c(-c2ccccc2CN2CCCC2C)n1 (stereo not drawn) | 31.8
CC(=O)N1CCC2(CCN(CC3CCCCC3)C2)CC1 | 51.9
CN(CC(=O)NC1CC1)C(=O)c1csc(Br)c1 | 37.2
CC(O)CN1CCN(C(=O)c2ccc(CN(C)C)cc2)CC1 (stereo not drawn) | 10
CNc1cc(C2CN(Cc3coc(C)n3)CCO2)nc(C)n1 (stereo not drawn) | -3.31
Cc1cnn(CC(C)NCc2nc(-c3ccco3)no2)c1 (stereo not drawn) | 53.5
Cc1c(C(=O)NS(=O)(=O)c2ccc(F)cc2)cnn1CC(C)C | 56
CCc1ccc(CN2CCN(c3ccc(Cl)nn3)CC2)nc1 | -7.94
CC(C)(CN1CCCC1)CN1CCC(Cn2cc(C3CC3)nn2)CC1 | 41.2
O=C(C1SCCc2sccc21)N1CC(O)C1 (stereo not drawn) | 6.33
Cc1cccc(CNC2CCCc3c2cnn3Cc2ccccc2)c1 (stereo not drawn) | 26.4
CCCOCCOC(=O)c1ccc2c(c1)[nH]c(=O)n2C | 26.6
Cc1ccsc1CNC1CCCc2c1cnn2C (stereo not drawn) | -2.19

Structure (SMILES) | INHIBITION [%]
Cc1cc(C)n(CC2CN(Cc3cnc(C)s3)CCO2)n1 (stereo not drawn) | 28.8
CN(C)c1ccc(C(=O)Nc2cn[nH]c2)cc1 | 4.885
O=C(NCC1CC1)Nc1cnc2ccc(F)cc2c1O | 23.2
Cc1cc2ccccc2n1CCC(=O)N1CCCC(O)(CN(C)C)CC1 (stereo not drawn) | -60.9
CCn1ncc(CN2CCN(C(=O)Cn3cc(Br)c(C)n3)CC2)c1C | 34
CC(C)N(C)S(=O)(=O)N(Cc1cccs1)Cc1cccs1 | 14.6
COCCn1nc(C(=O)N(C)Cc2cccnc2)ccc1=O | 6.72
O=C(c1ccc(O)cc1)N1C[C@@H]2OCCN(c3ncccn3)[C@@H]2C1 | -15.2
Cc1nc(-c2cc(Cl)c3c(c2)CC(CN)O3)c[nH]1 (stereo not drawn) | 24.4
O=C(NC1CC1)[C@H]1CN(Cc2ccc3c(c2)OCO3)C[C@H]2OCC[C@@H]12 | -23.3
CCOc1ncccc1C(=O)N1CCCC1c1c(C)nn(C)c1Cl (stereo not drawn) | -19.9
COc1ccc(CNCc2cn(C)nc2C)cc1 | 24.8
CN1CCc2c(C#N)c(NCCCN3CCOCC3)n3cnnc3c2C1 | 3.95
C[C@@H]1CN(Cc2cc(C3CCCCC3)no2)CC[C@]1(C)O | 61.1
COc1ccc(Br)c(C(=O)NC(CC(=O)O)c2cccs2)c1 (stereo not drawn) | 33.8
OC1(CNCc2ccc(F)c(C(F)(F)F)c2)CCOC1 (stereo not drawn) | 3.69
Cc1ncc2c(n1)CN(CC(O)COc1ccc(C#N)cc1)CC2 (stereo not drawn) | -78
CC(C)(C)n1cc(NC(=O)C2CN(Cc3ccccc3)CCO2)cn1 (stereo not drawn) | -43.3
O=C(NCCCN1CCOCC1)c1cc(-c2ccco2)[nH]n1 | -26.5
CNS(=O)(=O)CC(=O)NCc1cc2c(s1)CCCCC2 | 28.9
CN(C)c1cccc(C(=O)N2CCCc3cc(OC(F)(F)F)ccc32)c1 | 43.4
CC(=O)N1CCCC(c2nc(-c3ccccc3)c[nH]2)C1 (stereo not drawn) | 16.6

Structure (SMILES) | INHIBITION [%]
Cc1ccc(C(=O)N2CCN(Cc3cccs3)CC2)n1C | 19.4
COc1ccc(N2CCN(C(=O)Cn3nc(C)c(Cl)c3C)CC2)cc1 | 7.44
CCCS(=O)(=O)NCC(O)c1c(Cl)cccc1Cl (stereo not drawn) | 0.87
COCCN1C2(CCN(Cc3nccs3)C2)c2ccccc2S1(=O)=O (stereo not drawn) | 14.8
CC(C)(C)c1nc(CN(Cc2ccccc2F)C2CCCCC2)no1 | 35.3
O=c1[nH]cc(Nc2ccccc2)c(=O)[nH]1 | 43.8
CCn1ncc2c1C(COC)N(C(=O)c1cscn1)CC2 (stereo not drawn) | 38.5
Cc1cnc(CNc2ccccc2CN(C)C(=O)c2cccs2)o1 | 55.6
O=C1NC2(CCN(Cc3cccs3)CC2)CC1c1ccncc1 (stereo not drawn) | 59.1
CCC(NC(=O)NCc1cccc(N(C)C)n1)c1nccs1 (stereo not drawn) | 67.4
CN1C[C@@H]2CN(C(=O)NCc3ccccc3)CCC[C@]2(C(=O)O)C1 | 5.63
CC(C)c1noc(CN(Cc2cccnc2)C2CN3CCC2CC3)n1 (stereo not drawn) | 77.5
C=C(C)COCCNC(=O)Nc1cccc(Cn2nc(C)nc2C)c1 | 62.8
NC(=O)C1(CCCc2ccncc2)CCCN1 (stereo not drawn) | 1.5
CCN(C)c1ccc(CNS(=O)(=O)CC2CCCO2)cc1F (stereo not drawn) | 24.4
Fc1ccccc1CN1CCC(c2n[nH]c(C3CC3)n2)CC1 | -5.92
Cc1ncc(CNC2CCc3nc(C(C)C)nn3C2)s1 (stereo not drawn) | 24.7
Cc1cnc2[nH]c(C(F)(F)F)c(CN3CCSCC3)c2c1 | 21.1
CCS(=O)(=O)NC[C@]12COC[C@H]1CN(Cc1ccccn1)C2 | 4.27
CN1[C@@H](c2ccccc2)[C@@H](C(=O)NCc2ccccn2)C[C@@]1(C)C(=O)O | 60.1
Cc1ccc(O)c(CN(CCCn2ccnc2)Cc2ccc(C)s2)c1 | 79.7
COc1ccc(C(=O)N2CCCC3(CCCC(=O)N3C)C2)cc1 (stereo not drawn) | 24.8

Structure (SMILES) | INHIBITION [%]
O=C(c1cccnc1)N1CCC2(CC1)CNc1c(F)cccc12 | 40.5
Cc1ccc(N2CC[C@@H]3[C@@H](CO[C@H]3CNC(=O)c3ccco3)C2)nn1 | 57.1
Cc1ccc(CC(=O)N2Cc3nccn3CC(CN(C)C)C2)cc1 (stereo not drawn) | 10.1
CN(C)CCN1C(=O)C2(CCN(CC3CC3)CC2)c2ccccc21 | 27.6
CCOC(=O)c1cnn(-c2cc(Oc3cc(C)ccc3C)ncn2)c1N | 18.6
Cn1cnc2cc(CCC(=O)Nc3n[nH]c(C4CCCO4)n3)ccc21 (stereo not drawn) | 8.99
CC(C)c1ccc(-n2ncc(C(=O)NCC3COC(C)(C)O3)c2N)cc1 (stereo not drawn) | -20.1
Cc1noc(C)c1C(C)C(=O)N1CCCN(C)c2ccc(Cl)cc21 (stereo not drawn) | 33.1
Cc1nc2c(c(N[C@@H](CO)C(N)=O)n1)Cc1ccccc1OC2 | -13.4
COCCN1CCC2(CC1)CN(Cc1cccc(C)n1)C(=O)CO2 | 7.53
Cc1cccc(CNC(=O)NCC2CCN(Cc3ncc[nH]3)C2)c1 (stereo not drawn) | 4.68
Cc1occc1C(=O)N1C[C@@H]2OCCN(c3ncccn3)[C@@H]2C1 | 11.5
Cc1cc(-n2c(C)cn(CN(C)C3CCS(=O)(=O)C3)c2=O)no1 (stereo not drawn) | 38.8
Cc1ccc(CC(=O)N2CCC(Nc3ccc(C)nn3)CC2)cn1 | 1.78
CCc1ccc(C(=O)N2CCN(c3nc(C)cc(OC)n3)CC2)o1 | 19.2
Cc1n[nH]c(C)c1C1CCCN1C(=O)Cc1cccc(F)c1 (stereo not drawn) | 40.2
CCc1nnc(C2Cc3ccccc3CN2Cc2nc(C)no2)o1 (stereo not drawn) | 9.64
Cn1cc(C2COC3(CCN(C(=O)c4ccn(C)n4)CC3)C2)cn1 (stereo not drawn) | 41.6
CO[C@@H]1CC[C@H]2[C@H]1OCCN2CCOCc1ccccc1 | 4.98
Cc1noc(C)c1C(=O)NCCN1CCOCC1 | -27.8
